Laboratory results taken from PubChem BioAssay (NCI).
About 83,000 compounds went through this panel and 20% of them were active in at least one assay; those are over-represented in the sample as a whole.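 The test compound was applied at a single concentration to cells in 96-well plates for 48 hours, and percent growth was recorded.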 Calls of active or inactive are those of the source. Rule for the calls: active = growth percent below 10; inactive = the rest.

What was measured:
Experiment in all cases: NCI-60 one-dose screen, 48 h (100 = growth as untreated, 0 = no growth, -100 = all killed)
Conditions in all cases: 10 µM unless noted
HCT-15 colon = system: HCT-15 colon
HT29 colon = system: HT29 colon
SNB-75 CNS = system: SNB-75 CNS
SNB-19 CNS = system: SNB-19 CNS
PC-3 prostate = system: PC-3 prostate
SK-MEL-5 melanoma = system: SK-MEL-5 melanoma
UACC-62 melanoma = system: UACC-62 melanoma
LOX IMVI melanoma = system: LOX IMVI melanoma
SK-MEL-28 melanoma = system: SK-MEL-28 melanoma
U251 CNS = system: U251 CNS

Measured: growth

O=S(=O)(Nc1ccc(OC(F)F)cc1)c1ccc(-c2cnc(C3CC3)o2)cc1
inactive: HCT-15 colon 38.4% | HT29 colon 55.6% | SNB-75 CNS 42.7% | SNB-19 CNS 75.8% | PC-3 prostate 67.6% | SK-MEL-5 melanoma 57.7% | UACC-62 melanoma 44% | LOX IMVI melanoma 72% | SK-MEL-28 melanoma 85.3%

CC(C)c1c(C(=O)c2ccccc2)c(-c2ccccc2)c(-c2ccc(F)cc2)n1CC[C@@H](O)C[C@@H](O)CC(=O)O
inactive: HCT-15 colon 47.5% | HT29 colon 106% | SNB-19 CNS 57.4% | PC-3 prostate 37% | UACC-62 melanoma 16.6% | SK-MEL-28 melanoma 65.4%

O=S(=O)(Nc1ccc(Br)c(Cl)c1)c1ccc(-c2cnc(C3CC3)o2)cc1
active: HT29 colon -15.3% | SNB-75 CNS -5.71%
inactive: HCT-15 colon 20.7% | SNB-19 CNS 35% | PC-3 prostate 23.9% | SK-MEL-5 melanoma 10.2% | UACC-62 melanoma 30.1% | LOX IMVI melanoma 43.7% | SK-MEL-28 melanoma 57.9%

O=C1CC(=NCC(=O)n2c(-c3ccccc3)nc3ccccc32)NN1
inactive: HCT-15 colon 99.1% | HT29 colon 108% | SNB-75 CNS 66.6% | SNB-19 CNS 97.7% | PC-3 prostate 99.2% | SK-MEL-5 melanoma 96.6% | UACC-62 melanoma 94.9% | LOX IMVI melanoma 89.9% | SK-MEL-28 melanoma 118%

CC1=NN(c2nc(-c3ccc(Cl)cc3)c(C#N)c(N3CCOCC3)n2)C(=O)C1
inactive: HCT-15 colon 89.3% | HT29 colon 94.1% | SNB-75 CNS 56.5% | SNB-19 CNS 94.6% | PC-3 prostate 98.5% | SK-MEL-5 melanoma 94.3% | UACC-62 melanoma 13.8% | LOX IMVI melanoma 75.5% | SK-MEL-28 melanoma 33.1%

COc1ccc(-c2nc3ccc(-c4nc5ccc(N6CCN(C)CC6)cc5[nH]4)cc3[nH]2)cc1OC
inactive: HCT-15 colon 91% | HT29 colon 49.4% | SNB-75 CNS 54% | SNB-19 CNS 90.3% | PC-3 prostate 62.8% | SK-MEL-5 melanoma 26.3% | UACC-62 melanoma 19.2% | LOX IMVI melanoma 43.9% | SK-MEL-28 melanoma 39%

CC(=O)O[C@H]1CC[C@]2(C)[C@H]3CC=C4[C@@H]5CC(C)(C)CC[C@]5(C(=O)NCCNCCN)CC[C@@]4(C)[C@]3(C)CC[C@H]2C1(C)C
active: HCT-15 colon -89.3% | HT29 colon -92.8% | SNB-19 CNS 2.09% | PC-3 prostate -44.3% | UACC-62 melanoma -21.2% | LOX IMVI melanoma -100% | SK-MEL-28 melanoma -85.6%
inactive: SNB-75 CNS 88% | SK-MEL-5 melanoma 71.4%

c1ccc(-c2c(-c3ccccc3)[n+](Cc3ccc4ccccc4c3)c(-c3ccc(-c4nc5ccccc5s4)cc3)n2Cc2ccc3ccccc3c2)cc1
active: HCT-15 colon -91.5% | HT29 colon -85.5% | SNB-75 CNS -78.8% | SNB-19 CNS -97.6% | PC-3 prostate -88.8% | SK-MEL-5 melanoma -98.3% | UACC-62 melanoma -75.2% | LOX IMVI melanoma -98.3% | SK-MEL-28 melanoma -88.3%

CCCN1CCN(c2ccc3nc(-c4ccc5nc(-c6ccc(OCC)cc6)[nH]c5c4)[nH]c3c2)CC1
active: HCT-15 colon -56.5% | HT29 colon -69% | PC-3 prostate -69.5% | LOX IMVI melanoma -95%
inactive: SNB-75 CNS 50.3% | SNB-19 CNS 62% | SK-MEL-5 melanoma 28.9% | UACC-62 melanoma 51.4% | SK-MEL-28 melanoma 48.4%

Cc1cc(N[C@@H]2CCC[C@H](Nc3ccnc4cc(Cl)ccc34)C2)nc(N2CCCCCC2)n1
active: HT29 colon -59.9% | SNB-75 CNS -83.7% | SNB-19 CNS -22.2% | U251 CNS -92.6% | PC-3 prostate -67.7% | UACC-62 melanoma -90.2% | LOX IMVI melanoma -86.3%

COc1cccc(-c2nc3sccn3c2-c2ccnc(NCCCNS(=O)(=O)c3cccc(F)c3)c2)c1
inactive: HCT-15 colon 13.7% | HT29 colon 38.7% | SNB-75 CNS 29.3% | SNB-19 CNS 55% | PC-3 prostate 13.6% | LOX IMVI melanoma 23.7% | SK-MEL-28 melanoma 42.6%
active: SK-MEL-5 melanoma -31.2% | UACC-62 melanoma -32.7%

COc1cccc(-c2nn(C(C)(C)C)cc2-c2ccnc(NCCCNS(=O)(=O)c3cccc4ccccc34)c2)c1
inactive: HCT-15 colon 108% | HT29 colon 103% | SNB-75 CNS 71.2% | SNB-19 CNS 100% | PC-3 prostate 106% | SK-MEL-5 melanoma 100% | UACC-62 melanoma 108% | LOX IMVI melanoma 99.8% | SK-MEL-28 melanoma 112%

COc1cccc(-c2nn(C(C)(C)C)cc2-c2ccnc(NCCCNS(=O)(=O)c3ccc(C)cc3)c2)c1
inactive: HCT-15 colon 107% | HT29 colon 105% | SNB-75 CNS 69.8% | SNB-19 CNS 102% | PC-3 prostate 102% | SK-MEL-5 melanoma 100% | UACC-62 melanoma 107% | LOX IMVI melanoma 99.5% | SK-MEL-28 melanoma 112%

C=CC(=O)Nc1cccc(-c2nc(SC)nc(NCc3ccccc3)c2C#N)c1
inactive: HCT-15 colon 58.4% | HT29 colon 62.2% | SNB-75 CNS 19.6% | SNB-19 CNS 54.8% | PC-3 prostate 74.8% | SK-MEL-5 melanoma 74% | UACC-62 melanoma 61% | LOX IMVI melanoma 65.8% | SK-MEL-28 melanoma 82.4%

Cc1oc(-c2ccc(Cl)cc2Cl)cc1C(=O)Nc1nccs1
inactive: HCT-15 colon 85.6% | HT29 colon 86.6% | SNB-75 CNS 84.4% | SNB-19 CNS 98.8% | PC-3 prostate 96.6% | SK-MEL-5 melanoma 97.1% | UACC-62 melanoma 91.7% | LOX IMVI melanoma 79.1% | SK-MEL-28 melanoma 105%

CSc1nc(NCCO)c(C#N)c(-c2cccc([N+](=O)[O-])c2)n1
inactive: HCT-15 colon 98.7% | HT29 colon 112% | SNB-75 CNS 72.8% | SNB-19 CNS 90.7% | PC-3 prostate 94.7% | SK-MEL-5 melanoma 97.2% | UACC-62 melanoma 87% | LOX IMVI melanoma 91.6% | SK-MEL-28 melanoma 112%

N#C/C(=C\c1ccc(-c2cc(C(F)(F)F)ccc2Cl)o1)c1nc(-c2ccco2)cs1
inactive: HCT-15 colon 103% | HT29 colon 101% | SNB-75 CNS 70% | SNB-19 CNS 95.2% | PC-3 prostate 99.5% | SK-MEL-5 melanoma 97.5% | UACC-62 melanoma 78.9% | LOX IMVI melanoma 99.5% | SK-MEL-28 melanoma 108%

COc1cc(CNc2oc(-c3ccccc3)c(-c3ccccc3)c2C#N)cc(CN2CCN(C)CC2)c1O
inactive: SNB-75 CNS 52.4% | SNB-19 CNS 83.3% | PC-3 prostate 57.6% | SK-MEL-5 melanoma 49.8% | UACC-62 melanoma 91.1%
active: HCT-15 colon -55.9% | HT29 colon 5.27% | LOX IMVI melanoma -74.6% | SK-MEL-28 melanoma -38.4%

COc1cccc(-c2nc3sccn3c2-c2ccnc(NCCNS(=O)(=O)c3ccccc3)c2)c1
active: SK-MEL-5 melanoma -39.3% | UACC-62 melanoma -31.3%
inactive: HCT-15 colon 11.8% | HT29 colon 23.6% | SNB-75 CNS 15.2% | SNB-19 CNS 51.6% | PC-3 prostate 11.3% | LOX IMVI melanoma 24% | SK-MEL-28 melanoma 50%

CC1(C)CC[C@]2(C(=O)Nc3ccccn3)CC[C@]3(C)C(=CC[C@@H]4[C@@]5(C)C/C(=C/c6cccnc6)C(=O)C(C)(C)[C@@H]5CC[C@]43C)[C@H]2C1
inactive: HCT-15 colon 18.9% | HT29 colon 25.1% | SNB-75 CNS 45.2% | SNB-19 CNS 63.8% | PC-3 prostate 19.9% | UACC-62 melanoma 34.1% | LOX IMVI melanoma 14.9% | SK-MEL-28 melanoma 48.2%
active: SK-MEL-5 melanoma -14.8%

C=CC(=O)Nc1cccc(-c2nc(SC)nc(NCCN3CCOCC3)c2C#N)c1
inactive: HCT-15 colon 90.1% | HT29 colon 89.4% | SNB-75 CNS 44.8% | SNB-19 CNS 88.5% | PC-3 prostate 92.7% | SK-MEL-5 melanoma 94.9% | UACC-62 melanoma 86.7% | LOX IMVI melanoma 85.5% | SK-MEL-28 melanoma 114%

COc1ccc(-c2nc3ccc(-c4nc5ccc(N6CCN(c7ccncc7)CC6)cc5[nH]4)cc3[nH]2)cc1OC
inactive: HCT-15 colon 88.7% | HT29 colon 22.6% | SNB-75 CNS 52.8% | SNB-19 CNS 40.9% | PC-3 prostate 54.8% | SK-MEL-5 melanoma 14.1% | UACC-62 melanoma 17.5% | LOX IMVI melanoma 16.9% | SK-MEL-28 melanoma 19.1%

CC/C=C\C[C@H](O)C/C=C1/C(=O)C=C[C@@]1(C)C/C=C\CCCC(=O)OC
inactive: HT29 colon 110% | SNB-75 CNS 99.1% | SNB-19 CNS 101% | U251 CNS 94.2% | PC-3 prostate 96.1% | LOX IMVI melanoma 94.3%

C=C1c2nc3ccccc3n2C=C(c2cccc(Cl)c2)N1Cc1ccc(OC)cc1
inactive: HT29 colon 99.1% | SNB-75 CNS 16.5% | SNB-19 CNS 20.4% | U251 CNS 18.4% | UACC-62 melanoma 44.7% | LOX IMVI melanoma 37.2% | SK-MEL-28 melanoma 67.7%
active: SK-MEL-5 melanoma -31.1%

COC(=O)[C@@H]1CCCN1C(=O)[C@@H]1CCCN1C(=O)[C@H](Cc1ccccc1)NC(=S)Nc1cc(C(F)(F)F)cc(C(F)(F)F)c1
inactive: HT29 colon 74.7% | SNB-75 CNS 73.8% | SNB-19 CNS 33.3% | SK-MEL-5 melanoma 86.4% | UACC-62 melanoma 85.3% | LOX IMVI melanoma 88.5% | SK-MEL-28 melanoma 85.3%
active: U251 CNS 7.88%

CC[C@@H](C(=O)[C@@H](C)[C@@H](O)[C@H](C)[C@@H]1O[C@@H]([C@@H](CC)C(=O)O)CC[C@@H]1C)[C@H]1OC2(C=C[C@@H](O)[C@]3(CC[C@@](C)([C@H]4CC[C@](O)(CC)[C@H](C)O4)O3)O2)[C@H](C)C[C@@H]1C (some centres not stated)
active: SNB-75 CNS -28.8% | SNB-19 CNS -33.7% | U251 CNS 0.353% | UACC-62 melanoma -96.2% | LOX IMVI melanoma 8.3% | SK-MEL-28 melanoma -89.8%
inactive: HT29 colon 13.5% | PC-3 prostate 31.2%

Cc1nn(-c2ccc(F)cc2)c2ncnc(Oc3ccc(NC(=O)Nc4ccc(Cl)c(C(F)(F)F)c4)cc3)c12
inactive: HT29 colon 109% | SNB-75 CNS 88.1% | SNB-19 CNS 98.9% | U251 CNS 97.9% | SK-MEL-5 melanoma 99.1% | UACC-62 melanoma 96.6% | LOX IMVI melanoma 99.4% | SK-MEL-28 melanoma 102%

CC[C@@H]1O[C@H](O[C@@H](c2cnc[nH]2)[C@H](NC(=O)c2nc([C@H](CC(N)=O)NC[C@@H](N)C(N)=O)nc(N)c2C)C(=O)N[C@H](C)[C@H](O)[C@H](C)C(=O)N[C@@H](C(=O)NCCc2nc(-c3nc(C(=O)NCCCCN=C(N)N)cs3)cs2)[C@@H](C)O)[C@H](O[C@@H]2O[C@H](CO)[C@H](O)[C@H](OC(N)=O)[C@@H]2O)[C@H](C)[C@@H]1C
inactive: HT29 colon 53.9% | SNB-19 CNS 45.9% | U251 CNS 35.3% | PC-3 prostate 71.2% | UACC-62 melanoma 37.5% | SK-MEL-28 melanoma 87.6%
